Consider 14 molecules from PubChem BioAssay (NCI).

Values joined by “and” are separate entries in the source; they are usually repeats but may differ in a detail not shown here. Equal entries are not always repeated. The panel holds about 79,000 compounds, 15% with a hit somewhere; the sample as a whole holds those more often. Some structures have more than one record in an assay (separate samples or runs), and their calls can disagree. Active and inactive are the calls of the source. Cut-off read from the data, not from the text of the source: active = growth inhibition above about 70%; inactive = the rest.

A short description of this test: NCI Yeast Anticancer Drug Screen. Data for the cln2 rad14 strain (AID 165).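 Note: 0% = growth equal to vehicle treated cultures.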 Conditions: S. cerevisiae cln2 rad14 strain, stronger effect = higher value. As for the experimental part: Growth inhibition of yeast strains with defined genetic alterations is measured as a screen for potential anti-cancer activity. Selected strains with alterations in DNA damage repair or cell cycle control were exposed to compounds and growth inhibition was measured relative to vehicle treated controls. The strain used in this assay is cln2 rad14

The mark [1] stands for this setting: at 5.0 µM (retest, dose inferred, filed as 0.5).
Setting [2] is: at 50.0 µM (retest, dose inferred, filed as 5.0).

Regarding `CCC1(O)C(=O)OCc2c1cc(C)[nH]c2=O` (configuration not stated), the growth inhibition is -62% (inactive) under setting [1], -64% (inactive) under setting [2] and 23.9% (inactive) (at 50.0 µM).

With `CC1CCC2(NC1)OC1CC3C4CC=C5CC(O)CCC5(C)C4CCC3(C)C1C2C` (configuration not stated), the growth inhibition is 72% (active) and -17% (inactive) under setting [1]; 99% (active) and 98% (active) under setting [2]; 87.5% (active) and 98.5% (active) (at 50.0 µM).

On to `O=C1C2CC(Cl)C(SSC3CC4C(=O)N(SC(Cl)(Cl)C(Cl)Cl)C(=O)C4CC3Cl)CC2C(=O)N1SC(Cl)(Cl)C(Cl)Cl` (configuration not stated), for which the growth inhibition was -20% (inactive) under setting [1], -57% (inactive) under setting [2] and 84.9% (active) (at 50.0 µM).

For the molecule `NN1CCCC1C(=O)O` (configuration not stated), the growth inhibition is 3% (inactive) under setting [1], -2% (inactive) under setting [2] and 76.2% (active) (at 50.0 µM).

Take `CCOC(=O)c1ccccc1N`: the growth inhibition reads like this: under setting [1], 2% (inactive); under setting [2], -4% (inactive); (at 50.0 µM) 45.8% (inactive).

Consider `Clc1ccc(-c2cc(=[N+]3CC[N+](=c4cc(-c5ccc(Cl)cc5)ss4)CC3)ss2)cc1`, for which the growth inhibition reads like this: under setting [1], 5% (inactive); under setting [2], -9% (inactive); (at 50.0 µM) 95.7% (active).

With `Cc1ccc(P(c2ccc(C)cc2)c2ccc(C)cc2)cc1`, the growth inhibition is 69% (inactive) under setting [1], 44% (inactive) under setting [2] and 35.9% (inactive) (at 50.0 µM).

Regarding `[Pt].c1ccc(P(CCP(c2ccccc2)c2ccccc2)CCP(c2ccccc2)c2ccccc2)cc1`, the growth inhibition was 43% (inactive) under setting [1], 91% (active) under setting [2] and 79.2% (active) (at 50.0 µM).

For the molecule `CC(C)CCC[C@@H](C)[C@H]1CC[C@H]2[C@@H]3CC[C@H]4C[C@H](NCCCl)CC[C@]4(C)[C@H]3CC[C@]12C`, the growth inhibition under setting [1] is 28% (inactive), the growth inhibition under setting [2] was 7% (inactive) and the growth inhibition (at 50.0 µM) was 51% (inactive).

Take `FC(F)(F)c1nnn[n-]1.[Au+].c1ccc([PH+](c2ccccc2)c2ccccc2)cc1`: the growth inhibition under setting [1] was 99% (active), the growth inhibition under setting [2] is 96% (active) and the growth inhibition (at 50.0 µM) was 94.5% (active).

Turning to `CC(=O)OC1C2(CC3N4C(=O)C5(CO)SSC4(CC31O)C(=O)N5C)OC(C)C(C)(C)C2=O` (configuration not stated), the growth inhibition is 64% (inactive) under setting [1], 99% (active) under setting [2] and 88.6% (active) (at 50.0 µM).

Turning to `CCN(CCCl)c1ccc(/C=C/C2=[N+](C)c3ccccc3C2(C)C)c(C)c1`, the growth inhibition runs as follows: under setting [1], -4% (inactive); under setting [2], 97% (active); (at 50.0 µM) 71.5% (active).

For `CC1(C)N=C(N)N=C(N)N1c1cccc(N)c1.[Sn]`, the growth inhibition by setting is: under setting [1], 5% (inactive); under setting [2], 28% (inactive); (at 50.0 µM) -12.1% (inactive).

With `O=C(/C=C(\c1ccccc1)N1CC1)c1ccccc1`, the growth inhibition under setting [1] was -63% (inactive), the growth inhibition under setting [2] was 12% (inactive) and the growth inhibition (at 50.0 µM) is 0.55% (inactive).
